In PubChem BioAssay (NCI) one finds growth data, which are given here for 37 compounds.

The structures appear in SMILES notation. This is part of a sample that, as a whole, favours compounds with a hit. Of some 83,000 tested, about 20% had one in any assay.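 Compound tested at a single concentration for 48 hours in 96-well plates; a percent growth value below 10 was scored as active.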 A number with no mark means an inactive call. Calls of active or inactive are those of the source.

The first assay relates to HOP-62 NSCLC. The experiment in a line: NCI-60 one-dose screen, 48 h (100 = growth as untreated, 0 = no growth, -100 = all killed). Conditions: 10 µM.
For the compound `Cc1ccc(NCC(=O)Nn2c(COc3ccccc3)nc3ccccc3c2=O)cc1`, the growth was 27.4%.
On to `NS(=O)(=O)c1ccc(N=Nc2c(O)n(CC(=O)Nc3ccccc3Br)c3ccccc23)cc1`, for which the growth was 37.6%.
On to `CN(C(=O)c1ccc(C(F)(F)F)cc1C(F)(F)F)c1sc2c(c1C#N)CCC(=O)C2`, for which the growth was 92%.
Turning to `CC(C)(C)Nc1nc2cc(Cl)c(Cl)cc2nc1S(C)(=O)=O`, the growth was 88.1%.
`Cc1ccc(/C(N)=N/c2sc(-c3ccccc3)nc2-c2ccccc2)cc1`: the growth is 101%.
Consider `O=c1cc(-c2ccccc2)oc2cc(OCCCNCc3ccccc3)cc(O)c12`, for which the growth is 21.3%.
The same measure, in the same setting: with `CCOC(=O)C1NN(c2ccc(S(N)(=O)=O)cc2)c2nc3nc(-c4cccs4)cc(-c4cccs4)c3c(=O)n21` (configuration not stated) the figure was 109%; with `N#Cc1c(NC(=O)c2ccc(C(F)(F)F)cc2)sc2c1CCC(O)=C2`, 26.3%.
For `COc1ccc2[nH]cc(/C=N/Nc3ccc(Br)cn3)c2c1`, the growth was 45.8%.
With `Cc1cc(C(F)(F)F)ccc1C(=O)Nc1sc2c(c1C#N)CCC(=O)C2`, the growth was 1.05% (active).
In the case of `Cc1ccc(F)cc1N/C=c1\s/c(=C(\C#N)C(=O)Nc2ccccc2)n(-c2ccccc2)c1=O`, the growth was 51.8%.
On to `CCCn1c(=O)c2[nH]c(-c3ccc(OCc4nc5ccc(C)cc5[nH]4)cc3)nc2n(CCC)c1=O`, for which the growth was -17.3% (active).
For `O=C(O)CCCCCCCCCCN1C(=O)/C(=C/c2cnc(-c3ccccc3)s2)SC1=S`, the growth was 115%.
Consider `O=C1NC(=NC2CCCCCC2)N/C1=C\c1ccc2ncoc2c1`, for which the growth was 36.8%.
Consider `COc1ccc2[nH]c(=O)c(CSc3cccc(N)c3)cc2c1`, for which the growth was 61.5%.
Take `O=C(c1ccc(Cl)cc1)C1[C@H](c2ccc(Br)cc2)[C@@H](c2ccccc2)NC12C(=O)Nc1ccc(Cl)cc12` (some centres not stated): the growth was -73.4% (active).
Consider `C=CC(=O)Nc1ccc(C(=O)/C=C/c2ccc(N(C)CCF)cc2)c(O)c1`, for which the growth was -27.5% (active).
As to `COc1cccc(/C=C2\N=C(C)N(CCc3ccc(S(N)(=O)=O)cc3)C2=O)c1`, the growth is 93.5%.
As for `N#Cc1c(NC(=O)c2ccc(C(F)(F)F)cc2)sc2c1CCC(=O)C2`, the growth is -37.7% (active).
Consider `COc1cc2oc(-c3cccc(C(=O)Nc4ccc(Cl)cc4)c3)cc(=O)c2c(OCCNC(=O)CNC(=O)OC(C)(C)C)c1OC`, for which the growth was 74.7%.
For the compound `Cc1ccc(C(=O)NNC(=O)CSc2nc3ccccc3c(=O)[nH]2)cc1`, the growth is 98.8%.
`Brc1ccc(/C=N/Nc2ncnc3sc4c(c23)CCN(Cc2ccccc2)C4)cc1`: the growth is 103%.
Regarding `Cc1cc2nc3c4ccccc4n(CCO)c3nc2cc1C`, the growth is 68.8%.
Still for that read-out and setting: the figure for `O=C1NC(=NC23CC4CC(CC(C4)C2)C3)N/C1=C\c1ccc2ncccc2n1` is -5.42% (active); for `CN1CCN(Cc2ccc(C(=O)Nc3cccc(Nc4ccc5cc(O)ccc5n4)c3)cc2C(F)(F)F)CC1` it is -66.5% (active).

In another assay the test system is NCI-H460 lung. Described as above. Conditions: 10 µM.
On to `O=C(Nc1ccc(I)cc1F)c1cc(-c2ccc(F)cc2F)ccc1O`, for which the growth was 2% (active).
As to `CN1CCN(c2ccc(C(=O)/C=C/c3ccc(C#N)cc3)cc2)CC1`, the growth was 97.1%.
In the case of `Cc1ccc([N+](=O)[O-])c(C(=O)Nc2ccc(-c3ccc4c(c3)NC(=O)/C4=C\c3ccc[nH]3)cc2)c1`, the growth is 0.658% (active).
Turning to `CN1CCO/C1=C(/NC(=O)c1ccc(Cl)cc1)[P+](c1ccccc1)(c1ccccc1)c1ccccc1`, the growth was 94.1%.
With `CNCc1cccc2c1OCCCCCC[C@@](C)(O)CC1(CC1)S(=O)(=O)c1ccc(cc1)-c1cnc(N)c(n1)C(=O)N2`, the growth is -74.8% (active).
For `Cc1cccc(NC(=O)CSc2nc3ccc(F)cc3c(=O)n2-c2ccc(Cl)cc2)c1C`, the growth was 57.9%.
Regarding `CC(=O)OC[C@@]1(C)C2CC[C@]3(C)C(CC=C4C5CC(C)(C)CC[C@]5(C(=O)Nc5ccccc5)CC[C@]43C)[C@@]2(C)C[C@@H](OC(C)=O)[C@@H]1OC(C)=O` (some centres not stated), the growth was 32%.
Same read-out and setting: the figure for `CC1=C2C(=C[C@@](C)(COCOCCCl)[C@@H]2O)C(=O)[C@](C)(O)C12CC2` is -11% (active); for `CCN1CCN(Cc2ccc(NC(=O)c3cccc(-n4cc(-c5ccc(NC(C)=O)nc5)nn4)c3)cc2C(F)(F)F)CC1` it is 100%.
Consider `O=C(c1ccc(O)cc1)C1[C@H](c2ccc(Br)cc2)[C@@H](c2ccccc2)NC12C(=O)Nc1ccccc12` (some centres not stated), for which the growth was 2.57% (active).
For the compound `Nc1nnc(-c2c[nH]c3ccc(F)cc23)c(-c2c[nH]c3ncccc23)n1`, the growth is 50.3%.
As for `O=C(c1ccc(Cl)cc1)C1[C@H](c2ccccc2Br)[C@@H](c2ccccc2)NC12C(=O)Nc1ccc(Cl)cc12` (some centres not stated), the growth is -13.5% (active).
`Cc1ccc(NCC(=O)Nn2c(COc3ccccc3)nc3ccccc3c2=O)cc1`: the growth was 81.4%.
In the case of `NS(=O)(=O)c1ccc(N=Nc2c(O)n(CC(=O)Nc3ccccc3Br)c3ccccc23)cc1`, the growth is 26.4%.
For `CN(C(=O)c1ccc(C(F)(F)F)cc1C(F)(F)F)c1sc2c(c1C#N)CCC(=O)C2`, the growth was 113%.
The same measure, in the same setting: with `CC(C)(C)Nc1nc2cc(Cl)c(Cl)cc2nc1S(C)(=O)=O` the figure was 73.1%; with `Cc1ccc(/C(N)=N/c2sc(-c3ccccc3)nc2-c2ccccc2)cc1`, 76.5%; with `O=c1cc(-c2ccccc2)oc2cc(OCCCNCc3ccccc3)cc(O)c12`, -53.4% (active).
In the case of `CCOC(=O)C1NN(c2ccc(S(N)(=O)=O)cc2)c2nc3nc(-c4cccs4)cc(-c4cccs4)c3c(=O)n21` (configuration not stated), the growth is 77.6%.
On the same count and under the same terms, with `N#Cc1c(NC(=O)c2ccc(C(F)(F)F)cc2)sc2c1CCC(O)=C2` the figure was 14.6%; with `COc1ccc2[nH]cc(/C=N/Nc3ccc(Br)cn3)c2c1`, 16.2%; with `Cc1cc(C(F)(F)F)ccc1C(=O)Nc1sc2c(c1C#N)CCC(=O)C2`, 4.71% (active).
As to `Cc1ccc(F)cc1N/C=c1\s/c(=C(\C#N)C(=O)Nc2ccccc2)n(-c2ccccc2)c1=O`, the growth was 71.7%.
As to `CCCn1c(=O)c2[nH]c(-c3ccc(OCc4nc5ccc(C)cc5[nH]4)cc3)nc2n(CCC)c1=O`, the growth is 13%.
As for `O=C(O)CCCCCCCCCCN1C(=O)/C(=C/c2cnc(-c3ccccc3)s2)SC1=S`, the growth is 29.6%.
Turning to `O=C1NC(=NC2CCCCCC2)N/C1=C\c1ccc2ncoc2c1`, the growth was 20.2%.
`COc1ccc2[nH]c(=O)c(CSc3cccc(N)c3)cc2c1`: the growth was 20.7%.
Take `O=C(c1ccc(Cl)cc1)C1[C@H](c2ccc(Br)cc2)[C@@H](c2ccccc2)NC12C(=O)Nc1ccc(Cl)cc12` (some centres not stated): the growth was -63% (active).
`C=CC(=O)Nc1ccc(C(=O)/C=C/c2ccc(N(C)CCF)cc2)c(O)c1`: the growth is -9.21% (active).
Take `COc1cccc(/C=C2\N=C(C)N(CCc3ccc(S(N)(=O)=O)cc3)C2=O)c1`: the growth was 105%.
Take `N#Cc1c(NC(=O)c2ccc(C(F)(F)F)cc2)sc2c1CCC(=O)C2`: the growth was 0.648% (active).
On to `COc1cc2oc(-c3cccc(C(=O)Nc4ccc(Cl)cc4)c3)cc(=O)c2c(OCCNC(=O)CNC(=O)OC(C)(C)C)c1OC`, for which the growth is 76%.
Consider `Cc1ccc(C(=O)NNC(=O)CSc2nc3ccccc3c(=O)[nH]2)cc1`, for which the growth is 108%.
On the same count and under the same terms, the figure for `Brc1ccc(/C=N/Nc2ncnc3sc4c(c23)CCN(Cc2ccccc2)C4)cc1` is 14%; for `Cc1cc2nc3c4ccccc4n(CCO)c3nc2cc1C` it is 98.3%.
Take `O=C1NC(=NC23CC4CC(CC(C4)C2)C3)N/C1=C\c1ccc2ncccc2n1`: the growth was -8.97% (active).
Take `CN1CCN(Cc2ccc(C(=O)Nc3cccc(Nc4ccc5cc(O)ccc5n4)c3)cc2C(F)(F)F)CC1`: the growth was -74.6% (active).
